Laboratory results reported in the supplement of paper PMC7411054.

Experiments:
Details in all cases: treatment time: 24 h
A549-ACTB-RAB5A [1] = assay: lowest phenotypically active concentration; higher = less potent
How it was run: (§1)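 Two criteria together defined phenotypic activity: deviation and reproducibility. Deviation meant ≥3 of 4 wells beyond the 95th percentile of Euclidean distances in solvent control wells, and reproducibility meant a median replicate Pearson correlation above the 95th percentile of non-replicates. Wells had been treated for 24 h at 0.3, 1, 3 or 9 µM in fifteen gene-edited A549, HepG2 and WPMY1 reporter lines before live imaging.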

A549-GM130-SQSTM1 [2] = assay: as above
How it was run: as §1

A549-TUBA1B-RELA [3] = assay: as above
How it was run: as §1

A549-ACTB-RAB5A [4] = assay: phenotypically active (imaging signature differs from DMSO and reproducible) at any of 0.3-9 uM (binary (1 = active, 0 = inactive)); higher = active
How it was run: as §1

A549-CANX-COX4 = assay: as above
How it was run: as §1

A549-GM130-SQSTM1 [5] = assay: as above
How it was run: as §1

A549-TP53BP1-CLTA = assay: as above
How it was run: as §1

A549-TUBA1B-RELA [6] = assay: as above
How it was run: as §1

HepG2-ACTB-RAB5A = assay: as above
How it was run: as §1

HepG2-CANX-COX4 [7] = assay: as above
How it was run: as §1

HepG2-GM130-SQSTM1 = assay: as above
How it was run: as §1

HepG2-TP53BP1-CLTA = assay: as above
How it was run: as §1

HepG2-TUBA1B-RELA = assay: as above
How it was run: as §1

WPMY1-ACTB-RAB5A [8] = assay: as above
How it was run: as §1

WPMY1-CANX-COX4 = assay: as above
How it was run: as §1

WPMY1-GM130-SQSTM1 = assay: as above
How it was run: as §1

WPMY1-TP53BP1-CLTA = assay: as above
How it was run: as §1

WPMY1-TUBA1B-RELA = assay: as above
How it was run: as §1

HepG2-CANX-COX4 [9] = assay: lowest phenotypically active concentration; higher = less potent
How it was run: as §1

WPMY1-ACTB-RAB5A [10] = assay: as above
How it was run: as §1

O=c1[nH]c2ccccc2n1C1CCN(CCCC(c2ccc(F)cc2)c2ccc(F)cc2)CC1 [pimozide]
active: phenotypically active (A549-ACTB-RAB5A [4]) 1 | phenotypically active (A549-GM130-SQSTM1 [5]) 1 | phenotypically active (A549-TUBA1B-RELA [6]) 1 | phenotypically active (HepG2-ACTB-RAB5A) 1 | phenotypically active (HepG2-GM130-SQSTM1) 1 | phenotypically active (HepG2-TUBA1B-RELA) 1
3 µM: lowest phenotypically active concentration (A549-TUBA1B-RELA [3])
9 µM: lowest phenotypically active concentration (A549-ACTB-RAB5A [1]) | lowest phenotypically active concentration (A549-GM130-SQSTM1 [2])
inactive: phenotypically active (A549-CANX-COX4) 0 | phenotypically active (A549-TP53BP1-CLTA) 0 | phenotypically active (HepG2-CANX-COX4 [7]) 0 | phenotypically active (HepG2-TP53BP1-CLTA) 0 | phenotypically active (WPMY1-ACTB-RAB5A [8]) 0 | phenotypically active (WPMY1-CANX-COX4) 0 | phenotypically active (WPMY1-GM130-SQSTM1) 0 | phenotypically active (WPMY1-TP53BP1-CLTA) 0 | phenotypically active (WPMY1-TUBA1B-RELA) 0

O=C(Nc1ccncc1)C(=O)c1cn(Cc2ccc(Cl)cc2)c2ccccc12 [Indibulin]
active: phenotypically active (A549-ACTB-RAB5A [4]) 1 | phenotypically active (A549-GM130-SQSTM1 [5]) 1 | phenotypically active (A549-TP53BP1-CLTA) 1 | phenotypically active (A549-TUBA1B-RELA [6]) 1 | phenotypically active (HepG2-ACTB-RAB5A) 1 | phenotypically active (HepG2-CANX-COX4 [7]) 1 | phenotypically active (HepG2-GM130-SQSTM1) 1 | phenotypically active (HepG2-TP53BP1-CLTA) 1 | phenotypically active (HepG2-TUBA1B-RELA) 1 | phenotypically active (WPMY1-ACTB-RAB5A [8]) 1 | phenotypically active (WPMY1-CANX-COX4) 1 | phenotypically active (WPMY1-GM130-SQSTM1) 1 | phenotypically active (WPMY1-TP53BP1-CLTA) 1 | phenotypically active (WPMY1-TUBA1B-RELA) 1
inactive: phenotypically active (A549-CANX-COX4) 0
≤ 0.3 µM: lowest phenotypically active concentration (A549-ACTB-RAB5A [1]) | lowest phenotypically active concentration (A549-GM130-SQSTM1 [2]) | lowest phenotypically active concentration (A549-TUBA1B-RELA [3]) | lowest phenotypically active concentration (HepG2-CANX-COX4 [9]) | lowest phenotypically active concentration (WPMY1-ACTB-RAB5A [10])

Cc1sc2c(c1C)C(c1ccc(Cl)cc1)=N[C@@H](CC(N)=O)c1nnc(C)n1-2
active: phenotypically active (A549-ACTB-RAB5A [4]) 1 | phenotypically active (A549-CANX-COX4) 1 | phenotypically active (A549-GM130-SQSTM1 [5]) 1 | phenotypically active (A549-TP53BP1-CLTA) 1 | phenotypically active (A549-TUBA1B-RELA [6]) 1 | phenotypically active (HepG2-ACTB-RAB5A) 1 | phenotypically active (HepG2-CANX-COX4 [7]) 1 | phenotypically active (HepG2-GM130-SQSTM1) 1 | phenotypically active (HepG2-TP53BP1-CLTA) 1 | phenotypically active (HepG2-TUBA1B-RELA) 1 | phenotypically active (WPMY1-ACTB-RAB5A [8]) 1 | phenotypically active (WPMY1-CANX-COX4) 1 | phenotypically active (WPMY1-GM130-SQSTM1) 1 | phenotypically active (WPMY1-TP53BP1-CLTA) 1 | phenotypically active (WPMY1-TUBA1B-RELA) 1
≤ 0.3 µM: lowest phenotypically active concentration (A549-ACTB-RAB5A [1]) | lowest phenotypically active concentration (A549-GM130-SQSTM1 [2]) | lowest phenotypically active concentration (A549-TUBA1B-RELA [3]) | lowest phenotypically active concentration (HepG2-CANX-COX4 [9]) | lowest phenotypically active concentration (WPMY1-ACTB-RAB5A [10])

C[C@H](CCC(=O)O)C[C@H](C)C[C@H](C)C(=O)/C=C(\O)[C@H](C)C[C@H](C)C/C=C/[C@@H](C)[C@@H](O)[C@@H](C)[C@@H](O)C[C@@H]1CC[C@@](C)([C@H]2CC[C@@](C)([C@@H](C)O)O2)O1 [Ionomycin free acid]
active: phenotypically active (A549-CANX-COX4) 1 | phenotypically active (HepG2-CANX-COX4 [7]) 1 | phenotypically active (HepG2-TUBA1B-RELA) 1 | phenotypically active (WPMY1-ACTB-RAB5A [8]) 1 | phenotypically active (WPMY1-CANX-COX4) 1 | phenotypically active (WPMY1-GM130-SQSTM1) 1 | phenotypically active (WPMY1-TP53BP1-CLTA) 1
inactive: phenotypically active (A549-ACTB-RAB5A [4]) 0 | phenotypically active (A549-GM130-SQSTM1 [5]) 0 | phenotypically active (A549-TP53BP1-CLTA) 0 | phenotypically active (A549-TUBA1B-RELA [6]) 0 | phenotypically active (HepG2-ACTB-RAB5A) 0 | phenotypically active (HepG2-GM130-SQSTM1) 0 | phenotypically active (HepG2-TP53BP1-CLTA) 0 | phenotypically active (WPMY1-TUBA1B-RELA) 0
3 µM: lowest phenotypically active concentration (WPMY1-ACTB-RAB5A [10])
9 µM: lowest phenotypically active concentration (HepG2-CANX-COX4 [9])

O=C1NC(=O)c2c1c1c3ccccc3n3c1c1c2c2ccccc2n1C1CCC3O1
inactive: phenotypically active (A549-CANX-COX4) 0 | phenotypically active (A549-TP53BP1-CLTA) 0 | phenotypically active (HepG2-ACTB-RAB5A) 0 | phenotypically active (HepG2-CANX-COX4 [7]) 0 | phenotypically active (HepG2-GM130-SQSTM1) 0 | phenotypically active (HepG2-TUBA1B-RELA) 0 | phenotypically active (WPMY1-TUBA1B-RELA) 0
≤ 0.3 µM: lowest phenotypically active concentration (A549-ACTB-RAB5A [1]) | lowest phenotypically active concentration (A549-GM130-SQSTM1 [2]) | lowest phenotypically active concentration (A549-TUBA1B-RELA [3])
active: phenotypically active (A549-ACTB-RAB5A [4]) 1 | phenotypically active (A549-GM130-SQSTM1 [5]) 1 | phenotypically active (A549-TUBA1B-RELA [6]) 1 | phenotypically active (HepG2-TP53BP1-CLTA) 1 | phenotypically active (WPMY1-ACTB-RAB5A [8]) 1 | phenotypically active (WPMY1-CANX-COX4) 1 | phenotypically active (WPMY1-GM130-SQSTM1) 1 | phenotypically active (WPMY1-TP53BP1-CLTA) 1
3 µM: lowest phenotypically active concentration (WPMY1-ACTB-RAB5A [10])

C/C=C(/C)C(=O)O[C@H]1C(C)=C2[C@H]([C@@H]1OC(=O)CCCCCCC)[C@@](C)(OC(C)=O)C[C@H](OC(=O)CCC)[C@@]1(O)[C@H]2OC(=O)[C@@]1(C)O [Thapsigargin]
active: phenotypically active (A549-ACTB-RAB5A [4]) 1 | phenotypically active (A549-CANX-COX4) 1 | phenotypically active (A549-GM130-SQSTM1 [5]) 1 | phenotypically active (A549-TP53BP1-CLTA) 1 | phenotypically active (A549-TUBA1B-RELA [6]) 1 | phenotypically active (HepG2-ACTB-RAB5A) 1 | phenotypically active (HepG2-CANX-COX4 [7]) 1 | phenotypically active (HepG2-GM130-SQSTM1) 1 | phenotypically active (HepG2-TP53BP1-CLTA) 1 | phenotypically active (HepG2-TUBA1B-RELA) 1 | phenotypically active (WPMY1-ACTB-RAB5A [8]) 1 | phenotypically active (WPMY1-CANX-COX4) 1 | phenotypically active (WPMY1-GM130-SQSTM1) 1 | phenotypically active (WPMY1-TP53BP1-CLTA) 1 | phenotypically active (WPMY1-TUBA1B-RELA) 1
≤ 0.3 µM: lowest phenotypically active concentration (A549-ACTB-RAB5A [1]) | lowest phenotypically active concentration (A549-GM130-SQSTM1 [2]) | lowest phenotypically active concentration (A549-TUBA1B-RELA [3]) | lowest phenotypically active concentration (HepG2-CANX-COX4 [9]) | lowest phenotypically active concentration (WPMY1-ACTB-RAB5A [10])
